Data from PubChem BioAssay (Tox21).
Inconclusive results are not listed. Activity calls are given as the source filed them. Calls come from the whole dose curve.

Columns and labels:
[1] = target: Acetylcholinesterase (Homo sapiens) (UniProt P22303); assay: Acetylcholinesterase (AChE) small molecule antagonists: colormetric cell-based qHTS assay (AID 1347395); settings: SH-SY5Y cells AChE activity, colorimetric (Ellman); series mostly up to 115 µM; note: nearly all actives have a fitted effect of over 30% in size
In short: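 Homogeneous whole-cell format. SH-SY5Y cells seeded overnight, dosed with compound (30 min, 37 C, 5% CO2), then given DTNB/acetylthiocholine cocktail for 90 min at 37 C; colorimetric signal.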

[2] = target: Acetylcholinesterase (Homo sapiens) (UniProt P22303); assay: Acetylcholinesterase (AChE) small molecule antagonists: enzyme-based qHTS assay (AID 1347397); settings: Potency: AChE enzyme activity inhibition; outcome: AChE enzyme activity inhibition; series mostly up to 115 µM; note: nearly all actives have a fitted effect of over 55% in size
In short: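 Colorimetric DTNB readout of acetylthiocholine hydrolysis, 10 min at room temperature, after 30 min room-temperature exposure of 50 mU/mL recombinant human enzyme to compound; DMSO vehicle control.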

[3] = target: Acetylcholinesterase (Homo sapiens) (UniProt P22303); assay: Acetylcholinesterase (AChE) small molecule antagonists: fluorescence cell-based qHTS assay (AID 1347398); settings: SH-SY5Y cells; Potency: AChE activity; outcome: AChE activity; series mostly up to 115 µM; note: nearly all actives have a fitted effect of over 50% in size
In short: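 Cellular AChE activity read as thiocholine from acetylthiocholine hydrolysis, detected by Thiolite Green fluorescence at 490/520 nm after 40 min at room temperature. Compounds were pre-incubated 30 min at 37 C on adherent SH-SY5Y cells.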

[4] = target: Acetylcholinesterase (Homo sapiens) (UniProt P22303); assay: Acetylcholinesterase (AChE) small molecule antagonists: enzyme-based qHTS assay with human liver microsomes (AID 1347399); settings: Potency: qHTS inhibition; outcome: qHTS inhibition; series mostly up to 115 µM; note: nearly all actives have a fitted effect of over 60% in size
In short: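 Recombinant human AChE (50 mU/mL in the enzyme mix) and human liver microsomes (0.25 mg/mL final) were preincubated with compound and NADPH (0.25 mg/mL final) for 30 min at 37 C. Acetylthiocholine/DTNB was then added; thiocholine was read colorimetrically after 10 min at room temperature.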
% is set by controls: 0 for no effect and ±100 for the full control effect.

Chain of Acetylcholinesterase (Homo sapiens) (P22303 whole entry, looked up): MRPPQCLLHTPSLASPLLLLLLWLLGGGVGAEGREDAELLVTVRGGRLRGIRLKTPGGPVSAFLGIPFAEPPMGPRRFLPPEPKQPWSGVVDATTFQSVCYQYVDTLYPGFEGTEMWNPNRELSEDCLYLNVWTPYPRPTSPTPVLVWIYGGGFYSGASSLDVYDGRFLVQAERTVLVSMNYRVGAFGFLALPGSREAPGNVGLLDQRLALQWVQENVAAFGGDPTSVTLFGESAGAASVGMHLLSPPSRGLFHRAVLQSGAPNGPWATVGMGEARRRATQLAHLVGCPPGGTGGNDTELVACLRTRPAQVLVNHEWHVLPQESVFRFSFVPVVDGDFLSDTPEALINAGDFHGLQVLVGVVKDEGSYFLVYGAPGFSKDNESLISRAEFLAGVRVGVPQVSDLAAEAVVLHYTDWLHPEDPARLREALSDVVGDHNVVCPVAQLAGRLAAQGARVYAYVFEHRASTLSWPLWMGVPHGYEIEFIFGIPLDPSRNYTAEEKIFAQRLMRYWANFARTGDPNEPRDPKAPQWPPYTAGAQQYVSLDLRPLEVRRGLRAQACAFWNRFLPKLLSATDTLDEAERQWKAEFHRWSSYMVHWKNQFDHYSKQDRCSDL

CCCCCCCCCC[N+](C)(C)[O-]
inactive: Potency [1] | Potency [2] | Potency [3] | Potency [4]

O=C(C(=O)c1ccco1)c1ccco1
inactive: Potency [1] | Potency [2] | Potency [3] | Potency [4]

CC(=O)SCC(CC(=O)c1ccc(C)cc1)C(=O)O (stereo unspecified)
inactive: Potency [1] | Potency [2] | Potency [3] | Potency [4]

CN(C)CCN1CCN(c2cccc(Cl)c2)C1=O
inactive: Potency [1] | Potency [2] | Potency [3] | Potency [4]

O=c1c(O)c(-c2ccc(O)cc2O)oc2cc(O)cc(O)c12
inactive: Potency [1] | Potency [2] | Potency [3] | Potency [4]

COc1ccc2c(c1OC)C(=O)O[C@@H]2[C@H]1c2c(cc3c(c2OC)OCO3)CCN1C
inactive: Potency [1] | Potency [2] | Potency [3] | Potency [4]

OCC(O)c1ccccc1 (stereo unspecified)
inactive: Potency [1] | Potency [2] | Potency [3] | Potency [4]

CN(C(=O)C(Cl)Cl)c1ccc(OC(=O)c2ccco2)cc1
inactive: Potency [1] | Potency [2] | Potency [3] | Potency [4]

CC[C@@]1(O)C(=O)OCc2c1cc1n(c2=O)Cc2c-1nc1ccccc1c2/C=N/OC(C)(C)C
inactive: Potency [1] | Potency [2] | Potency [3] | Potency [4]

N=C(N)S(=O)O
inactive: Potency [1] | Potency [2] | Potency [3] | Potency [4]

C=C1CC[C@H]2C[C@@H]1C2(C)C
inactive: Potency [1] | Potency [2] | Potency [3] | Potency [4]

COc1ccccc1N1CCN(CCCNc2cc(=O)n(C)c(=O)n2C)CC1
inactive: Potency [1] | Potency [2] | Potency [3] | Potency [4]

O=C(NS(=O)(=O)/C=C/c1cccs1)c1ccc(F)cc1Br
inactive: Potency [1] | Potency [2] | Potency [3] | Potency [4]

c1ccc2c(c1)ccc1c3ccccc3ccc21
inactive: Potency [1] | Potency [2] | Potency [3] | Potency [4]

O=C(NCCO[N+](=O)[O-])c1cccnc1
inactive: Potency [1] | Potency [2] | Potency [3] | Potency [4]

CCCOC(OCCC)OCCC
inactive: Potency [1] | Potency [2] | Potency [3] | Potency [4]

CCc1cc(Cc2cc(CC)c(N)c(CC)c2)cc(CC)c1N
inactive: Potency [1] | Potency [2] | Potency [3] | Potency [4]

CCOC(=O)OC(=O)OCC
inactive: Potency [1] | Potency [2] | Potency [3] | Potency [4]

NCC(=O)O
inactive: activity, negative = inhibition [1] 0.505% [at 23.6 µM] | activity change, negative = inhibition [2] 0.147% [at 23.6 µM] | activity change, negative = inhibition [3] 6.61% [at 23.8 µM] | activity change, negative = inhibition [4] 0.434% [at 23.6 µM]

COCc1ccc(COC)cc1
inactive: Potency [1] | Potency [2] | Potency [3] | Potency [4]

C=CCCCC
inactive: Potency [1] | Potency [2] | Potency [3] | Potency [4]

CC(=O)C(C)=O
inactive: Potency [1] | Potency [2] | Potency [3] | Potency [4]

OCCCS
inactive: Potency [1] | Potency [2] | Potency [3] | Potency [4]

CCc1cccc(C)c1
inactive: Potency [1] | Potency [2] | Potency [3] | Potency [4]

Cc1ccc(/C=N/n2c(-c3ccccc3)csc2=S)cc1
inactive: Potency [1] | Potency [2] | Potency [3] | Potency [4]

CCCCCCCCCI
inactive: Potency [1] | Potency [2] | Potency [3] | Potency [4]

CO[Si](CCC1CCC2OC2C1)(OC)OC (stereo unspecified)
inactive: Potency [1] | Potency [2] | Potency [3] | Potency [4]

C=CC1CC2C=CC1C2 (stereo unspecified)
inactive: Potency [1] | Potency [2] | Potency [3] | Potency [4]

Cc1ccc(O)cn1
inactive: Potency [1] | Potency [2] | Potency [3] | Potency [4]

CC(C)(C)c1ccc(N)cc1
inactive: Potency [1] | Potency [2] | Potency [3] | Potency [4]

C=CC(C)=CCC=C(C)C
inactive: Potency [1] | Potency [2] | Potency [3] | Potency [4]

COc1cc(C(=O)NC2CCCNC2)cc(OC)c1OC (stereo unspecified)
inactive: Potency [1] | Potency [2] | Potency [3] | Potency [4]

CC(=O)c1cc(C)oc1C
inactive: Potency [1] | Potency [2] | Potency [3] | Potency [4]

O=S(=O)(O)c1cc(I)c(O)c2ncccc12
inactive: Potency [1] | Potency [2] | Potency [3] | Potency [4]
